Source: article PMC7862700, “An all-to-all approach to the identification of sequence-specific readers for epigenetic DNA modifications on cytosine”

How the values were obtained:
Assay in all cases: DAPPL (digital affinity profiling via proximity ligation, sequencing); 10 mM Tris-HCl pH 7.5, 50 mM NaCl, 1 mM DTT, 4% glycerol, room temperature, 30 min; GST-TFs on glutathione beads, 16-mer random dsDNA library, 0.1% formaldehyde crosslink after washing; high values mean tight binding
FEV = molecular target: T1, FEV (Homo sapiens, UniProt Q99581 1-238); conditions: protein: recombinant; tags: N-terminal GST; dsDNA, one strand shown
T1 sequence: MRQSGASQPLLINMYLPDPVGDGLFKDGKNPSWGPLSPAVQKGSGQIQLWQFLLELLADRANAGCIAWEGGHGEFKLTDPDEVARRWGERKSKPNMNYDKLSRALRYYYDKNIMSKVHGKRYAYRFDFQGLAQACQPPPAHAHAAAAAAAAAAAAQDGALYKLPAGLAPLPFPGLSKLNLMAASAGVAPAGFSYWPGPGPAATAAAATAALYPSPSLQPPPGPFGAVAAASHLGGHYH
Summary of the method: (§1)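 Pools of DNA-barcoded human transcription factors, expressed in yeast as GST fusions on glutathione beads and combined with a tag-only sample, were incubated with 200 nmole of a 16-mer random double-stranded DNA library. Incubation took 30 min at room temperature in Tris/NaCl/DTT/glycerol buffer and was followed by washing, 0.1% formaldehyde crosslinking, proximity ligation (BsaI/T4 ligase, 1 h, 37 °C), PCR amplification and sequencing on an Illumina NextSeq500. Binding signal is the ratio of a hexamer's read frequency for a factor to its frequency for the tag-only sample.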

ETV5 = ETV5 (Homo sapiens, UniProt P41161 1-510); conditions: protein: recombinant; tags: N-terminal GST; dsDNA, one strand shown
Chain of ETV5 (P41161 whole entry): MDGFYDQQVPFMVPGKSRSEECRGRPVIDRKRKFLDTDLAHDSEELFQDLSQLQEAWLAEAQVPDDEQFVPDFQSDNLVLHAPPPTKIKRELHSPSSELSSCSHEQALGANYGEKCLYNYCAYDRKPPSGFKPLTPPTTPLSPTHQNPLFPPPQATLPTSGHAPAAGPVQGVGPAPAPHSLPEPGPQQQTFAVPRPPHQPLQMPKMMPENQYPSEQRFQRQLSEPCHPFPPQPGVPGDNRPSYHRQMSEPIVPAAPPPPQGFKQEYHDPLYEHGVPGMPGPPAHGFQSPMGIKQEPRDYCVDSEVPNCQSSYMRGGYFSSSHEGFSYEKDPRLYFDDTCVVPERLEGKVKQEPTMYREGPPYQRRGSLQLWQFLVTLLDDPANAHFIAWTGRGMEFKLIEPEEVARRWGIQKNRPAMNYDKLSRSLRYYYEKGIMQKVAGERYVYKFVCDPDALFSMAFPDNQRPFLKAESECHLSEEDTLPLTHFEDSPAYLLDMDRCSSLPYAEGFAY
Summary of the method: as §1

HSF1 = HSF1 (Homo sapiens, UniProt Q00613 1-529); conditions: protein: recombinant; tags: N-terminal GST; chain copies: 3; dsDNA, one strand shown
Chain of HSF1 (Q00613 whole entry): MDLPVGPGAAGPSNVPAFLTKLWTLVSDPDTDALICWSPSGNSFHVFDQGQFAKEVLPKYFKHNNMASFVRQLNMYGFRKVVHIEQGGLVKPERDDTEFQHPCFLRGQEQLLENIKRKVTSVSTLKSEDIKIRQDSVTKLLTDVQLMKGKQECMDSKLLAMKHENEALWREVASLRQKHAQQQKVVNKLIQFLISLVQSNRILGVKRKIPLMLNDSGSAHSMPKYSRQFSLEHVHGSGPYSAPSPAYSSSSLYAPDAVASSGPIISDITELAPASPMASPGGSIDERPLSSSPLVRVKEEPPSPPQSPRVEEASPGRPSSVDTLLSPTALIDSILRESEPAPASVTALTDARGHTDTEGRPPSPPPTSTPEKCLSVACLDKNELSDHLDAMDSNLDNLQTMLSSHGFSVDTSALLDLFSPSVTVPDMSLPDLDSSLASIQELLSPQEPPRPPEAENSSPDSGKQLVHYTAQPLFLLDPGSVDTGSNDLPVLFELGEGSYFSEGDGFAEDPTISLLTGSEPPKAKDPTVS
Summary of the method: as §1

SPIC = molecular target: T2, SPIC (Homo sapiens, UniProt Q8N5J4 1-248); conditions: protein: recombinant; tags: N-terminal GST; dsDNA, one strand shown
T2 sequence: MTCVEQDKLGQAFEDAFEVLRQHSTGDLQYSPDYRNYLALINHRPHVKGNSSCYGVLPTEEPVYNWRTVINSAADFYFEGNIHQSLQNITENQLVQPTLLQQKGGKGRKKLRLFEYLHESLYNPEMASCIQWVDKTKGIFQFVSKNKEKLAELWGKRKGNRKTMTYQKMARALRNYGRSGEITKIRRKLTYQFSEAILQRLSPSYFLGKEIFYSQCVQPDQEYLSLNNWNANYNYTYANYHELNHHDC
Summary of the method: as §1

ELF4 = ELF4 (Homo sapiens, UniProt Q99607 1-663); conditions: protein: recombinant; tags: N-terminal GST; dsDNA, one strand shown
Chain of ELF4 (Q99607 whole entry): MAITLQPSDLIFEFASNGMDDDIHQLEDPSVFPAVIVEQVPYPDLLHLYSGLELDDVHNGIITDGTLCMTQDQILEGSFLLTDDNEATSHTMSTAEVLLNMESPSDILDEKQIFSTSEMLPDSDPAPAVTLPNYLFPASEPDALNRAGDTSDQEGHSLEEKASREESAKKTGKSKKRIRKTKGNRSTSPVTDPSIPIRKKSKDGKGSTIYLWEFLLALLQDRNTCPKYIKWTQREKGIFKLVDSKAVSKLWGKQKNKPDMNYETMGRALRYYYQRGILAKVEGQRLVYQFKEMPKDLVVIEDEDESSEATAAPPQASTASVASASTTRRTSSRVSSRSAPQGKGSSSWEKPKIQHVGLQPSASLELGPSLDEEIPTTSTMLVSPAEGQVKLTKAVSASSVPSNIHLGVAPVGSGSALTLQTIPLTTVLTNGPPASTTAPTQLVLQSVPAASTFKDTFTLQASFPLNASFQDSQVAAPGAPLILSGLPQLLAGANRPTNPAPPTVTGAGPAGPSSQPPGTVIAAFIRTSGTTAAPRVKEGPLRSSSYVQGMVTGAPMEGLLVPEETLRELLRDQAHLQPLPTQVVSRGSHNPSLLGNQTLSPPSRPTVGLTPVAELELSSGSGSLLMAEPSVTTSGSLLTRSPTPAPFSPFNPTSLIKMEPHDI
Summary of the method: as §1

ELK4 = molecular target: T3, ELK4 (Homo sapiens, UniProt P28324-2 1-405); conditions: protein: recombinant; tags: N-terminal GST; dsDNA, one strand shown
T3 sequence: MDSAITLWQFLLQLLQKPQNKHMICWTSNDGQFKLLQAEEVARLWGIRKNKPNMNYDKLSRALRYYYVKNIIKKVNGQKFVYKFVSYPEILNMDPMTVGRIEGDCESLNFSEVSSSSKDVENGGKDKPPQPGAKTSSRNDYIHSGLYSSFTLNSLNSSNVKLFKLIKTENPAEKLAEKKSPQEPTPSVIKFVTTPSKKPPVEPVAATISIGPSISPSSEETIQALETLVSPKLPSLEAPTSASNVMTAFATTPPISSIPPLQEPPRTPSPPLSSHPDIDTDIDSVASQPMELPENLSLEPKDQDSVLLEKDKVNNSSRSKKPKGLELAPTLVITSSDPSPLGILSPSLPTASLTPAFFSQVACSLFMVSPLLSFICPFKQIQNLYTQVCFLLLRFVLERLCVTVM
Summary of the method: as §1

ETV2 = molecular target: T4, ETV2 (Homo sapiens, UniProt O00321 1-342); conditions: protein: recombinant; tags: N-terminal GST; dsDNA, one strand shown
T4 sequence: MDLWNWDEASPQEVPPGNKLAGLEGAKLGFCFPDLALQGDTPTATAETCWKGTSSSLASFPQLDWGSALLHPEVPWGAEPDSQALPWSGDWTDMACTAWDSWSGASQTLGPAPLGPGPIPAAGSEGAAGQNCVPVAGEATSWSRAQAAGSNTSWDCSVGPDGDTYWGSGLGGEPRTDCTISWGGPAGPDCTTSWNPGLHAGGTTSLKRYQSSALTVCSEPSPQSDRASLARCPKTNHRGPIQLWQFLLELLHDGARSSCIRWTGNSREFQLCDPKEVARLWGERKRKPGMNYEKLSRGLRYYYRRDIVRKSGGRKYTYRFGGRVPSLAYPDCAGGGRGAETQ
Summary of the method: as §1

ELF3 = molecular target: T5, ELF3 (Homo sapiens, UniProt P78545 1-371); conditions: protein: recombinant; tags: N-terminal GST; dsDNA, one strand shown
T5 sequence: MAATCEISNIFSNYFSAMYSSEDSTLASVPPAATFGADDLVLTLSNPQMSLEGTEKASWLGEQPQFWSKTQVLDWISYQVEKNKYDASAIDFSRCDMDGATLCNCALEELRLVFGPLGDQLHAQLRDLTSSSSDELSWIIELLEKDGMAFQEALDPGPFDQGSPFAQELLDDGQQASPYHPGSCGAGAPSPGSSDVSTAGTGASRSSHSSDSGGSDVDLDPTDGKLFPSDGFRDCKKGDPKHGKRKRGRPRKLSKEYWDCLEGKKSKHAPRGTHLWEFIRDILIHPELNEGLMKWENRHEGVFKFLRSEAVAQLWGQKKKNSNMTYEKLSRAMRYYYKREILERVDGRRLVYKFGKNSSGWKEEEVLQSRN
Summary of the method: as §1

CRX = CRX (Homo sapiens, UniProt O43186 1-299); conditions: protein: recombinant; tags: N-terminal GST; dsDNA, one strand shown
Chain of CRX (O43186 whole entry): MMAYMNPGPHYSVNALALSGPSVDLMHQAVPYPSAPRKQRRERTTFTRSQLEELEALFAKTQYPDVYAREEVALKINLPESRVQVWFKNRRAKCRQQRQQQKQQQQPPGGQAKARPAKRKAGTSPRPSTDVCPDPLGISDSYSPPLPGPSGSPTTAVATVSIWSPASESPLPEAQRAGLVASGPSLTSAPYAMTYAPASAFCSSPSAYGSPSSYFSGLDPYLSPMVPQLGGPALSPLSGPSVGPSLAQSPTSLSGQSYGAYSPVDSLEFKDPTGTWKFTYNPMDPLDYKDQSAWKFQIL
Summary of the method: as §1

ETV1 = ETV1 (Homo sapiens, UniProt P50549 1-477); conditions: protein: recombinant; tags: N-terminal GST; dsDNA, one strand shown
Chain of ETV1 (P50549 whole entry): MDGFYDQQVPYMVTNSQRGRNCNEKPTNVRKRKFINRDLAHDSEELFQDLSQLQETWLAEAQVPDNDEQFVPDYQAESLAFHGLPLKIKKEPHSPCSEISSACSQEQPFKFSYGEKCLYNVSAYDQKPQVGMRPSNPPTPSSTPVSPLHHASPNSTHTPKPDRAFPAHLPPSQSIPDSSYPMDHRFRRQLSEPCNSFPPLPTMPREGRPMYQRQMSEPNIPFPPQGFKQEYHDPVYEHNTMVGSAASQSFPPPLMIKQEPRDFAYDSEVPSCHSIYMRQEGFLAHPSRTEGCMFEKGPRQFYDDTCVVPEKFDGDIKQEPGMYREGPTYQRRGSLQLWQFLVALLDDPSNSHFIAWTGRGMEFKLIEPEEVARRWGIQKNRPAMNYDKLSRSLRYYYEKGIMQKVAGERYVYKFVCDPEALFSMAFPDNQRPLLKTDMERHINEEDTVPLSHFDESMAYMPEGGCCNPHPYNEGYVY
Summary of the method: as §1

ERF = molecular target: T6, ERF (Homo sapiens, UniProt P50548 1-548); conditions: protein: recombinant; tags: N-terminal GST; dsDNA, one strand shown
T6 sequence: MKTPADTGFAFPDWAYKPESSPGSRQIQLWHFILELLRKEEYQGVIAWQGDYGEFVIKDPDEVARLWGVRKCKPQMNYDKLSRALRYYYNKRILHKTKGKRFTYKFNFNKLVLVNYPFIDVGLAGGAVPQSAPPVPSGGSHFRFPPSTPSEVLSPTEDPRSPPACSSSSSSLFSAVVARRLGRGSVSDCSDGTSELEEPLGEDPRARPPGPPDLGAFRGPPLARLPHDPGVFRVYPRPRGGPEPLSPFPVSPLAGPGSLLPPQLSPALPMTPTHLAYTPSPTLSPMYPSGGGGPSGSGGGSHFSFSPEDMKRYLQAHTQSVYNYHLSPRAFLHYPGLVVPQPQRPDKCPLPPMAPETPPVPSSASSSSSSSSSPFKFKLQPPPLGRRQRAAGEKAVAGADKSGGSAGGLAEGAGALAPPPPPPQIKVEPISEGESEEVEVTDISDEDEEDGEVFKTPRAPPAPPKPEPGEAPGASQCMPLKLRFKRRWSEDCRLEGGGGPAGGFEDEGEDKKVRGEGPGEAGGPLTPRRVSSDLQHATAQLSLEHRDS
Summary of the method: as §1

ETV3L = molecular target: T7, ETV3L (Homo sapiens, UniProt Q6ZN32 1-361); conditions: protein: recombinant; tags: N-terminal GST; dsDNA, one strand shown
T7 sequence: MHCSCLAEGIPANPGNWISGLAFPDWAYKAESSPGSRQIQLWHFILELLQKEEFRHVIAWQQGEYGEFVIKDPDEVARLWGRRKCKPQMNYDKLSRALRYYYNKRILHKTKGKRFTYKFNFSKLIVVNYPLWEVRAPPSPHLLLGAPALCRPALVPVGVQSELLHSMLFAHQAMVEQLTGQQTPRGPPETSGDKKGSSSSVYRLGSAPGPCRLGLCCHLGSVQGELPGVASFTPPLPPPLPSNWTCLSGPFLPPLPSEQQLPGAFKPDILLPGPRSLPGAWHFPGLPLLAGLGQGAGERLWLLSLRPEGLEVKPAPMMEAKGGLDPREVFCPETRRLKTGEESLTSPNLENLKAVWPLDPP
Summary of the method: as §1

ETS2 = molecular target: T8, ETS2 (Homo sapiens, UniProt P15036 1-469); conditions: protein: recombinant; tags: N-terminal GST; dsDNA, one strand shown
T8 sequence: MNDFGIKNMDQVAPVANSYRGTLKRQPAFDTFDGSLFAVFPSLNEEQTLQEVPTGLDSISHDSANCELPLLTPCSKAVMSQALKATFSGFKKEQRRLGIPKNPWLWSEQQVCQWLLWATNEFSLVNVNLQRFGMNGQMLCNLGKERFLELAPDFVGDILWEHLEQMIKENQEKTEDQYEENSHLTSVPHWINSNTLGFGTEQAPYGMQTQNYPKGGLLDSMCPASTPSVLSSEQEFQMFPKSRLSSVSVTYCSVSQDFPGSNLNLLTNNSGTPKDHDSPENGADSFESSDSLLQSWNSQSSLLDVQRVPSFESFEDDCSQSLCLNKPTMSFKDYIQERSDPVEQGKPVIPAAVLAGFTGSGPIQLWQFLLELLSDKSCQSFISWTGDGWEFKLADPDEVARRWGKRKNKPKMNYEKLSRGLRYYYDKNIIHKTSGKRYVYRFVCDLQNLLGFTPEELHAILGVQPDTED
Summary of the method: as §1

SPDEF = molecular target: T9, SPDEF (Homo sapiens, UniProt O95238 1-335); conditions: protein: recombinant; tags: N-terminal GST; dsDNA, one strand shown
T9 sequence: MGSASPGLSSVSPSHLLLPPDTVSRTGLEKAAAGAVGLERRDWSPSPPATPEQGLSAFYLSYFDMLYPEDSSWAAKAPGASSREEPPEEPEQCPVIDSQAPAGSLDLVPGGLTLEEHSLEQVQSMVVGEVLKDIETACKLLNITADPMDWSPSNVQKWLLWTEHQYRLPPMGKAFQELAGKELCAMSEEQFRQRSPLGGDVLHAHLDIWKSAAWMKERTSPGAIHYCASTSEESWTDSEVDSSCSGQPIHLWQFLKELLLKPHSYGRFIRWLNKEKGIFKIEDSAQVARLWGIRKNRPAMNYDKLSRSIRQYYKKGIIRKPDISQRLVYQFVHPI
Summary of the method: as §1

ELF5 = molecular target: T10, ELF5 (Homo sapiens, UniProt Q9UKW6-2 1-255); conditions: protein: recombinant; tags: N-terminal GST; dsDNA, one strand shown
T10 sequence: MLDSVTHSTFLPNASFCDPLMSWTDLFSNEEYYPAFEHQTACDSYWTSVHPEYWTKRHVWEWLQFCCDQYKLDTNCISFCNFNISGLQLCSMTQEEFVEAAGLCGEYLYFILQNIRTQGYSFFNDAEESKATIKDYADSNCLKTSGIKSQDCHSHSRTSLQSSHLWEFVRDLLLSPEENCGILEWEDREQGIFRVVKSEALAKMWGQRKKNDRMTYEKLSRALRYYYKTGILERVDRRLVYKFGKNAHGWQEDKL
Summary of the method: as §1

ETV3 = molecular target: T11, ETV3 (Homo sapiens, UniProt P41162-2 1-143); conditions: protein: recombinant; tags: N-terminal GST; dsDNA, one strand shown
T11 sequence: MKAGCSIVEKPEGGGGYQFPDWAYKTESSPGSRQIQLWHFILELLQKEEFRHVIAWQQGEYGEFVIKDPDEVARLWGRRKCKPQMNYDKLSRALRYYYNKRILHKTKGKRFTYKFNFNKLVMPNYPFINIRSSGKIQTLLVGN
Summary of the method: as §1

CTCCAG
binding signal (FEV): 1.13 fold enrichment (6-mer frequency, TF over GST control)
binding signal (ETV5): 1.17 fold enrichment (6-mer frequency, TF over GST control)
binding signal (HSF1): 1.65 fold enrichment (6-mer frequency, TF over GST control)
binding signal (SPIC): 1.16 fold enrichment (6-mer frequency, TF over GST control)
binding signal (ELF4): 1.21 fold enrichment (6-mer frequency, TF over GST control)
binding signal (ELK4): 1.18 fold enrichment (6-mer frequency, TF over GST control)
binding signal (ETV2): 1.33 fold enrichment (6-mer frequency, TF over GST control)
binding signal (ELF3): 1.02 fold enrichment (6-mer frequency, TF over GST control)
binding signal (CRX): 1.1 fold enrichment (6-mer frequency, TF over GST control)
binding signal (ETV1): 1.16 fold enrichment (6-mer frequency, TF over GST control)
binding signal (ERF): 1.2 fold enrichment (6-mer frequency, TF over GST control)
binding signal (ETV3L): 1.2 fold enrichment (6-mer frequency, TF over GST control)
binding signal (ETS2): 1.19 fold enrichment (6-mer frequency, TF over GST control)
binding signal (SPDEF): 1.16 fold enrichment (6-mer frequency, TF over GST control)
binding signal (ELF5): 1.15 fold enrichment (6-mer frequency, TF over GST control)
binding signal (ETV3): 1.23 fold enrichment (6-mer frequency, TF over GST control)
